Assay results published in PMC10726135, “HNF4α isoforms regulate the circadian balance between carbohydrate and lipid metabolism in the liver”.
Whole data set: some 18,000 sequences, median “log2 normalized intensity” near 0.39, cut for the highest 2% near 6.6. The entries come from a sample that favours the highest values as a whole.

Molecular target: T1, HNF4alpha2 (COS-7 nuclear extract) (Homo sapiens, UniProt P41235 1-474)
T1 sequence: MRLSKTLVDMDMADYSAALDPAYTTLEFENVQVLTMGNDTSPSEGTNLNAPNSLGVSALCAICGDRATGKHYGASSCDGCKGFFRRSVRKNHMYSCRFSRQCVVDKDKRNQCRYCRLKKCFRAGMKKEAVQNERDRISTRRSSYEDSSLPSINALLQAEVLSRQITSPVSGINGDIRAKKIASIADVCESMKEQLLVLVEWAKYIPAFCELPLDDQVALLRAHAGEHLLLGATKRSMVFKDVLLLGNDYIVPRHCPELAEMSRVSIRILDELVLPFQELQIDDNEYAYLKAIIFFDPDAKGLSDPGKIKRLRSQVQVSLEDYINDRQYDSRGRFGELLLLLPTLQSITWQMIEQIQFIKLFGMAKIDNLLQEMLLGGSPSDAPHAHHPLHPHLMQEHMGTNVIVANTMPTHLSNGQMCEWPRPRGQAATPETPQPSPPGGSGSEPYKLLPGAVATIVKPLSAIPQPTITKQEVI
Test: protein-binding microarray; COS-7 nuclear extract on double-stranded Agilent 4x180k PBM; binding buffer, salt, pH and temperature not given in the material; high values mean tight binding
Conditions: chain copies: 2; label: 3' end of strand 1 on the slide; dsDNA, one strand shown
Method in brief: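 The binding signal is Agilent software's gProcessedSignal after background correction and normalization. Arrays were a custom Agilent SurePrint G3 4x180k design of double-stranded ~60-nt oligonucleotides with ~44,000 test sequences in quadruplicate, probed with nuclear extracts of COS-7 cells transiently expressing a human HNF4α isoform. Scans were made at 2-µm resolution on an Agilent G2565CA scanner.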

First: CACTTCTGAAAAAAATATTGAACAAAGATTGCCTAGGGAGATTAGAGTATCGGTCGA
Second: TCTTTGATTAGGAAAGGGAACTCCCTGACCGCCTAGGGAGATTAGAGTATCGGTCGA
The binding signal of the first is higher: -0.491 log2 normalized intensity for the first, -0.639 log2 normalized intensity for the second.

First: GGTGAAATAGCTGAACTATTTAAGGCCTTTGCCTAGGGAGATTAGAGTATCGGTCGA
Second: AGTTGGAAAATATTTCTCTGAACTTTGACCGCCTAGGGAGATTAGAGTATCGGTCGA
The binding signal of the first is lower: 0.822 log2 normalized intensity for the first, 8.41 log2 normalized intensity for the second.

Going from “GCCACCCCCGTTAATTTCTAACCAATGCAGGCCTAGGGAGATTAGAGTATCGGTCGA” to “CAAACTTCTCCACTCTTCATAATTACCATTGCCTAGGGAGATTAGAGTATCGGTCGA”, the binding signal rises from 0.623 log2 normalized intensity to 0.957 log2 normalized intensity.

Compared with “ACAAGCAACCCTCCTCCCTTTGGCCATGAAGCCTAGGGAGATTAGAGTATCGGTCGA”, “TCACAGGTTCCAGCATGGACTTCACAGCCTGCCTAGGGAGATTAGAGTATCGGTCGA” is lower in binding signal: 1.54 log2 normalized intensity for the first, -0.535 log2 normalized intensity for the second.

Compared with “CAAACAGCTTAGGGTTCAAACTCCAGCTCTGCCTAGGGAGATTAGAGTATCGGTCGA”, “TCATTCCCCTAGTATATTGGCTTGGCTGTGGCCTAGGGAGATTAGAGTATCGGTCGA” is lower in binding signal: 3.29 log2 normalized intensity for the first, 2.58 log2 normalized intensity for the second.

First: AAGCACATACTTCTTCCTGTTTGACCTTCGGCCTAGGGAGATTAGAGTATCGGTCGA
Second: CCTGTTTGACCTTCGAACCCTTGCCATTTAGCCTAGGGAGATTAGAGTATCGGTCGA
The binding signal of the first is lower: 5.02 log2 normalized intensity for the first, 7.04 log2 normalized intensity for the second.

First: TTCTTCCTGTTTGACCTTCGAACCCTTGCCGCCTAGGGAGATTAGAGTATCGGTCGA
Second: CCTTGACCCTTCCTCCCATTTGCTGCTCTAGCCTAGGGAGATTAGAGTATCGGTCGA
The binding signal of the first is higher: 9.01 log2 normalized intensity for the first, 2.08 log2 normalized intensity for the second.

First: GTACCTTGACCTTCTCTGTTAACCCTTTGCGCCTAGGGAGATTAGAGTATCGGTCGA
Second: CATACTTCTTCCTGTTTGACCTTCGAACCCGCCTAGGGAGATTAGAGTATCGGTCGA
The binding signal of the first is lower: 3.76 log2 normalized intensity for the first, 9.59 log2 normalized intensity for the second.

First: TTGACCTTCTCTGTTAACCCTTTGCAGCCCGCCTAGGGAGATTAGAGTATCGGTCGA
Second: CTCCTGTTTGTATTCCTTGTCCTTGACCCTGCCTAGGGAGATTAGAGTATCGGTCGA
The binding signal of the first is lower: 2.61 log2 normalized intensity for the first, 4.35 log2 normalized intensity for the second.

Compared with “TTGACCTTCGAACCCTTGCCATTTACATCAGCCTAGGGAGATTAGAGTATCGGTCGA”, “GGAGTTGGAACGGGGGCAAGGGTCAGAGTAGCCTAGGGAGATTAGAGTATCGGTCGA” is lower in binding signal: 5.38 log2 normalized intensity for the first, 4.26 log2 normalized intensity for the second.

Going from “CTGGCATCTGGTCAGGGGTCAAGAAGCTCTGCCTAGGGAGATTAGAGTATCGGTCGA” to “GCAGAAATCAACTGCCCTCTGCCTTTCAGGGCCTAGGGAGATTAGAGTATCGGTCGA”, the binding signal falls from 2.21 log2 normalized intensity to -0.661 log2 normalized intensity.

Going from “AGAGCACATTCTTCCATATAACCCTTGAACGCCTAGGGAGATTAGAGTATCGGTCGA” to “TCAAAGGGCTTAATCTTTCCTGCCTGCCGGGCCTAGGGAGATTAGAGTATCGGTCGA”, the binding signal falls from 3.6 log2 normalized intensity to -0.693 log2 normalized intensity.

First: AGACCTTTGACATCACCTAACTTGTGGCTGGCCTAGGGAGATTAGAGTATCGGTCGA
Second: GACCTTGTTTTCAATGACTACCTGTTACCCGCCTAGGGAGATTAGAGTATCGGTCGA
The binding signal of the first is lower: 0.674 log2 normalized intensity for the first, 1.45 log2 normalized intensity for the second.

Going from “AGTGGACTTTGACCTTGTTTTCAATGACTAGCCTAGGGAGATTAGAGTATCGGTCGA” to “GCCAGCCAGGGCCACCCATCAGTGGACTTTGCCTAGGGAGATTAGAGTATCGGTCGA”, the binding signal falls from 7.31 log2 normalized intensity to 6.63 log2 normalized intensity.

Compared with “ACCCACCCACACCTCCCCTTTGTTTAACTTGCCTAGGGAGATTAGAGTATCGGTCGA”, “CCATCAGTGGACTTTGACCTTGTTTTCAATGCCTAGGGAGATTAGAGTATCGGTCGA” is higher in binding signal: 2.8 log2 normalized intensity for the first, 9.03 log2 normalized intensity for the second.

Going from “GCCACCCATCAGTGGACTTTGACCTTGTTTGCCTAGGGAGATTAGAGTATCGGTCGA” to “CCCAGGGACTTTGGCCTTACTTGGCCTGTTGCCTAGGGAGATTAGAGTATCGGTCGA”, the binding signal falls from 10.6 log2 normalized intensity to 2.62 log2 normalized intensity.

Compared with “GTTCAATGCTTCAGTGAGCCTTGACCTTCAGCCTAGGGAGATTAGAGTATCGGTCGA”, “ACTTTGACCTTGTTTTCAATGACTACCTGTGCCTAGGGAGATTAGAGTATCGGTCGA” is lower in binding signal: 4.09 log2 normalized intensity for the first, 1.84 log2 normalized intensity for the second.

Compared with “CACATGCTATTATTTTCCATCAGTGGACTTGCCTAGGGAGATTAGAGTATCGGTCGA”, “TTTGCCATTTGGAGAGAGTTTGGCCCCAGTGCCTAGGGAGATTAGAGTATCGGTCGA” is lower in binding signal: 3.5 log2 normalized intensity for the first, 2.44 log2 normalized intensity for the second.

Going from “GTATCTCTTCGCCTTGCTTATCTGGGAGGGGCCTAGGGAGATTAGAGTATCGGTCGA” to “CTTCAAAGGAGTGGAGGAAGGAAGAAGTGTGCCTAGGGAGATTAGAGTATCGGTCGA”, the binding signal rises from -0.214 log2 normalized intensity to 0.537 log2 normalized intensity.

First: GTGGTCATGTAGGTGTCTCAGGAATGTCCTGCCTAGGGAGATTAGAGTATCGGTCGA
Second: GCTTATGCATGGGAGATCTTCAGTAAGAGGGCCTAGGGAGATTAGAGTATCGGTCGA
The binding signal of the first is higher: 1.85 log2 normalized intensity for the first, -0.283 log2 normalized intensity for the second.

Compared with “GCTGGAACTCCTCCGGTCAAGATCAAGTGGGCCTAGGGAGATTAGAGTATCGGTCGA”, “TCTAAGATTGGCCCTGATAATCAATCCAGCGCCTAGGGAGATTAGAGTATCGGTCGA” is lower in binding signal: 0.207 log2 normalized intensity for the first, -0.941 log2 normalized intensity for the second.

Sequence “CCACAGAATCGCCCCACCCTGCCTGGGTAGGCCTAGGGAGATTAGAGTATCGGTCGA” has a binding signal of 1.35 log2 normalized intensity.
